Test results taken from PubChem BioAssay (NCI).
Where “and” joins values, the source holds several entries; their conditions need not be identical. Equal values may be shown once. The panel holds about 79,000 compounds, 15% with a hit somewhere; the sample as a whole holds those more often. A number with no mark means an inactive call. Rule as the data show it: active = growth inhibition above about 70%; inactive = the rest.

experiment: NCI Yeast Anticancer Drug Screen. Data for the cln2 rad14 strain (AID 165);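 also: 0% = growth equal to vehicle treated cultures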; details: S. cerevisiae cln2 rad14 strain, at 50.0 µM, stronger effect = higher value
Summary of the method: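 Compounds are applied to the cln2 rad14 yeast strain, and growth is then compared with that of vehicle-treated cultures to give inhibition.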

SMILES | growth inhibition
O=C(c1ccccc1)C1C(C(=O)c2ccccc2)N1Cc1ccccc1 (stereo unspecified) | 2.8% and -1.2%
c1ccc2c(c1)ccc1[s+]cccc12 | 25.4%
CC(C)N(C(=O)SCC(Cl)=C(Cl)Cl)C(C)C | -3.05%
CC(C)(Cl)[N+](=O)[O-] | -1.7%
CC(C)NC(C)C(C)c1ccccc1 (stereo unspecified) | -11.9%
[Pd].[Pd].[S-]CC[S-].[S-]CC[S-].c1ccc([PH+](c2ccccc2)c2ccccc2)cc1.c1ccc([PH+](c2ccccc2)c2ccccc2)cc1 | -22.1%
N.N.O=P([O-])([O-])CN(CP(=O)([O-])[O-])CP(=O)([O-])[O-].[Pt+2] | -12.9%
CC1(CCl)COP(=O)(NN)OC1 (stereo unspecified) | -28.7%
O=[P+](O)c1ccccc1 | 5.9% and 0.6%
O=P1(N(CCCl)CCCl)Oc2c(Cl)cc(Cl)c(Cl)c2Cc2c(Cl)c(Cl)cc(Cl)c2O1 | 0.25%
CN(C)P(=O)(N(C)C)N(C)CO | 7.35%
O=C(O)c1cc(Cc2ccc(O)c(C(=O)O)c2)ccc1O | -0.5% and -39.9%
Cc1cccc(NC(=O)C(=O)C2C(=O)NC(=O)NC2=O)c1C | 7.25%
C=C1C(=O)OC2CC3(C)OC3CC/C(C)=C/C(OC(C)=O)C12 (stereo unspecified) | 21.1%
CCn1/c(=N\N=O)sc2ccccc21 | -23.9%
COC(=O)c1cccc(S(=O)(=O)F)c1 | -13.4%
